A selection: hits, their analogues and other compounds. The true share with any hit is near 12%.
WT yeast gro inh – growth inhibition of WT yeast, mitochondrial fusion screen; mitochondrial fusion phenotypic screen, WT strain; inhibition, % at 10 µM; 190,000 compounds, 2.1% hits; AID 1362; in the data active = inhibition above about 58%; tested in S. cerevisiae
KCC2 mod – KCC2 (human) Cl- transport modulation; KCC2 cells, thallium flux FluoZin-2 fluorescence; 190,000 compounds, 2.2% hits; AID 1456; Q9H2X9; B-score of Tl+ flux slope (higher = more flux/activation; lower = inhibition) at 10 µM;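 active = thallium flux slope and its plate-corrected score both differing from the plate sample mean at a set confidence after two filtering rounds, in either direction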;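 also: slope of fluorescence scaled to starting intensity during 10 to 20 s after thallium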
m-calpain inh – blocks pig calpain II enzyme activity | 220,000 compounds, 0.37% hits | purified calpain II, fluorogenic peptide substrate, 30 min | inhibition, % at 16 µM;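 active = inhibition above about 50%, limit read from the data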
ROMK primary – modulates human ROMK potassium channel activity. P48048. Tet-inducible ROMK, thallium flux fluorescence; actives lie on both sides. B-score at 10 µM. 130,000 compounds, 2% hits;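 active = signal ratio slope over the read window, or its plate-corrected B-score, at least 3 SD from the plate mean, either direction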;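 also: B-score of the F/F0 ratio slope over 7 to 12 s after thallium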
Lmaj promast – reduces viability of Leishmania major promastigotes; 200,000 compounds, 9% hits; inhibition, % at 10 µM; resazurin fluorescence viability; in the data active = inhibition above about 50%;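 also: promastigotes grown with compound for 44 hours at 28 °C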
L major 1uM – L. major promastigote growth inhibition, 1 uM repeat; resazurin fluorescence, 48 h; inhibition, % at 1 µM; shares compounds with Lmaj promast; 1,100 compounds, 13% hits;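 active = inhibition above about 50% in both repeat tests, limit read from the data; inconclusive = one repeat under the set limit, the other over it; inactive = both repeats under the set limit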
Numbers stand for hits; - = inactive; ? = inconclusive; . = no result shown.

SMILES	WT yeast gro inh	KCC2 mod	m-calpain inh	ROMK primary	Lmaj promast	L major 1uM
CC(C)CCNC(=O)c1csc2c1CCCCC2	-	-	-	-	-	.
Cc1cc(N2CCOCC2)ccc1/C=C1\SC(=O)N(C(C)C)C1=O	-	-	-	-	-	.
O=C1CSC(c2cccnc2)N1CCc1ccccn1 (configuration not stated)	.	-	-	.	.	.
Cc1cc(C)c(S(=O)(=O)Nc2ccc(O)c(Sc3ncn[nH]3)c2)c(C)c1	-	-	-	-	-	.
O=C1COc2ccc(C(=O)CSc3ccccc3C(=O)O)cc2N1	.	-	-	.	.	.
CCOC(=O)COn1c(-c2cccc(Cl)c2)nc2ccc([N+](=O)[O-])cc21	-	-	-	.	-	.
CC[n+]1c(C)sc2c(C)cc(C)cc21	-	.	-	.	69	-
Cc1ccc(S(=O)(=O)NN2C(=O)c3ccccc3NC2c2ccccn2)cc1 (configuration not stated)	-	-	-	-	-	.
CNC(=O)CSc1nnc(C(C)C)n1C	-	-	-	-	-	.
COc1cccc(/C=N/NC(=O)c2ccc(-c3ccccc3)cc2)c1O	-	-	-	-	99.8	-
CCN1CCCC(OC(=O)c2cc(-c3ccccc3Cl)nc3ccccc23)C1 (configuration not stated)	-	-	-	-	78	-
CCOC(=O)C(C)On1c(-c2cccc(Cl)c2)nc2ccc([N+](=O)[O-])cc21 (configuration not stated)	-	-	-	-	95	-
Cc1ccc(-c2cc[n+](Cc3ccccc3)cc2)cc1	-	-	-	-	92	-
Cc1ccc(Cl)cc1N1CCN(CC(=O)Nc2ccc3[nH]c(=O)[nH]c3c2)CC1	-	-	-	-	-	.
CC(C)(C)C(=O)Cn1ncc(Cl)c(Cl)c1=O	-	-	-	-	-	.
Fc1cccc(-c2nnn3c2nc(Cl)c2ccccc23)c1	-	-	-	-	98	81
O=C1CN(c2ccc(Cl)cc2)C2(CCCCC2)S1	-	-	-	.	66	-
Cc1cc(OCCN2CCCCC2)nc2ccccc12	.	-	-	-	89.0	-
CC(NC(=O)CSc1nc2sc3c(c2c(=O)n1-c1ccccc1)CCCC3)c1ccccc1 (configuration not stated)	-	-	-	.	69	-
CS(=O)(=O)N(CC(=O)NCCSCc1c(F)cccc1Cl)c1cccc([N+](=O)[O-])c1	-	-	-	-	-	.
CCOC(=O)C1=C(c2ccccc2)O/C(=C(/C#N)C(F)(F)F)S1	-	-	-	-	74	-
OC(CC1CC12c1ccccc1-c1ncccc12)(c1ccccc1)c1ccccc1 (configuration not stated)	74.0	-	-	.	69.3	-
O=C1C(=O)c2c(C(=O)c3ccccc3)coc2-c2ccccc21	-	-	-	-	100	61
COc1ccc(/C=C/C(=O)Nc2cccc(N3CCOCC3)c2)cc1OC	-	-	-	-	-	.
O=C(c1ccc(Cl)nc1)N1CCC(Cc2ccccc2)CC1	.	-	-	.	.	.
SMILES	WT yeast gro inh	KCC2 mod	m-calpain inh	ROMK primary	Lmaj promast	L major 1uM
CC1Cc2ccccc2N1C(=S)Nc1ccc(S(N)(=O)=O)cc1 (configuration not stated)	-	-	-	-	80	-
O=C(NCCCn1ccnc1)c1cc(-c2ccncc2)nc2ccccc12	-	-	-	-	-	.
C(=N\Nc1nc2ccccc2[nH]1)/c1ccccn1	67	-	-	-	100	-
CCN(CC(=O)NC(C)C)C(=O)[C@@H](NC(=O)c1ccco1)C(C)C	-	-	-	-	-	.
N#Cc1cc(Oc2ccccc2)c(-n2nnc3ccccc32)cc1C#N	-	-	-	-	-	.
C1CCC(C(CC2CCCCN2)C2CCCCC2)CC1 (configuration not stated)	-	-	-	.	100	-
O=C(Nc1cc2c(=O)n(-c3ccc(Oc4ccccc4)cc3)ccc2oc1=O)c1ccccc1	-	-	-	-	-	.
O=c1[nH][nH]cc1C=Nc1ccccc1O	-	.	-	-	98	-
Nc1nc(-c2cccs2)c(NC(=O)c2ccccc2)s1	-	-	-	.	86	-
CC(C)N1CCN(Cc2nc3ccccc3s2)CC1CCO (configuration not stated)	-	-	-	-	-	.
O=C(NNC(=O)c1cccc(-n2cnnn2)c1)c1ccccc1	-	-	-	-	-	.

Bioassay records deposited in PubChem by several laboratories.
